Measured values: PubChem BioAssay (EPA / NIEHS)
The source made the active and inactive calls. Rule for the calls: active = hit-call score of the fitted dose curve at least 0.9, where 1 is the maximum; inactive = score below 0.9.

Tests used:
[1] = ATG_E_Box_CIS: Attagene CIS-FACTORIAL HepG2 Assay for human Enhancer Box (E-box) (AID 2282936); details: HepG2 E-box cis-reporter transcription, actives raise or lower the signal
How it was run: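 Measured 24 h post-dosing in HepG2 cells transfected with multiple cis-regulated reporter units, signal being reporter mRNA induction detected by fluorescent RT-PCR with capillary electrophoresis; gain or loss fitted against DMSO.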

[2] = ATG_M_61_CIS: Attagene CIS-FACTORIAL HepG2 Assay for M61 Transcription Factor (Internal Marker) (AID 2282937); details: HepG2 Attagene CIS-FACTORIAL M61 internal marker reporter; actives raise or lower the signal
How it was run: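 HepG2 cells transiently transfected with multiplexed cis-promoter reporter units reporting endogenous transcription factor activity, measured 24 h after dosing. Reporter mRNA quantified by RT-PCR and capillary electrophoresis; bidirectional fit against DMSO baseline.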

[3] = ATG_EGR_CIS: Attagene CIS-FACTORIAL HepG2 Assay for human Early Growth Response 1 (EGR1) (AID 2282938); details: HepG2 Attagene CIS-FACTORIAL EGR reporter mRNA; actives raise or lower the signal
How it was run: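 HepG2 cells transiently transfected with cis-element-driven multiplexed reporter units, dosed for 24 h. EGR1-element reporter mRNA quantified by RT-PCR, 6-FAM labelling, HpaI digestion and capillary electrophoresis; bidirectional fit versus DMSO.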

[4] = ATG_M_19_CIS: Attagene CIS-FACTORIAL HepG2 Assay for M19 Transcription Factor (Internal Marker) (AID 2282939); details: HepG2 Attagene CIS-FACTORIAL M19 internal marker reporter; actives raise or lower the signal
How it was run: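 Transfect HepG2 with MRTU reporter library → dose chemical, 24 h → isolate total RNA, reverse-transcribe with oligo(dT) → PCR, 6-FAM label, HpaI cut (2 h, 37 C) → capillary electrophoresis. Bidirectional fit vs DMSO.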

[5] = ATG_Ets_CIS: Attagene CIS-FACTORIAL HepG2 Assay for human Erythroblast Transformation Specific (ETS) (AID 2282941); details: HepG2 ETS cis-reporter transcription, actives raise or lower the signal
How it was run: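 Endogenous transcription factor activity read as reporter mRNA via RT-PCR and capillary electrophoresis, with gain or loss fitted bidirectionally against DMSO. Human HepG2 liver cells, transiently transfected CIS reporter constructs, 24 h exposure.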

[6] = biological target: Hepatocyte nuclear factor 3-beta (Homo sapiens) (UniProt Q9Y261); assay: ATG_FoxA2_CIS: Attagene CIS-FACTORIAL HepG2 Assay for human Forkhead box A2 (FOXA2) (AID 2282942); details: HepG2 cis-reporter transcription factor activity, 24 h; actives raise or lower the signal
Sequence of Hepatocyte nuclear factor 3-beta (Homo sapiens) (Q9Y261 whole entry, looked up): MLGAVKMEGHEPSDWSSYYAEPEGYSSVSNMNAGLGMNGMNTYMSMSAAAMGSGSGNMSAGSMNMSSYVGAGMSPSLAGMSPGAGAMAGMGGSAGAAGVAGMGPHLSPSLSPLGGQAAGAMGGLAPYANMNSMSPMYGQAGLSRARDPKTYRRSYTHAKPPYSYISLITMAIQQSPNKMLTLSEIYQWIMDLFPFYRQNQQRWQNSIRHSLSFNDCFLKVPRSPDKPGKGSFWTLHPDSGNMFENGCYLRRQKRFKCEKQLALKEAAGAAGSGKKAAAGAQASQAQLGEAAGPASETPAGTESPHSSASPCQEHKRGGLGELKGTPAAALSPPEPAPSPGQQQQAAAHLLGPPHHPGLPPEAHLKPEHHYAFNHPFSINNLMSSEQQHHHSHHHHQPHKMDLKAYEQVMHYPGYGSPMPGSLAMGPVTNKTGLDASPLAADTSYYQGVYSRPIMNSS
How it was run: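 HepG2 transiently transfected with a multiplexed cis-promoter reporter library read endogenous FOXA2 activity. After 24 h compound exposure, reporter mRNA was quantified by RT-PCR, HpaI digestion and capillary electrophoresis. Bidirectional fit against DMSO.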

[7] = ATG_FoxO_CIS: Attagene CIS-FACTORIAL HepG2 Assay for human Forkhead box O (FoxO) (AID 2282943); details: HepG2 Attagene cis-reporter, FoxO element, mRNA; actives raise or lower the signal
How it was run: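 24 h chemical exposure, HepG2 with transient cis-MRTU transfection. RNA extraction, oligo(dT) RT, reporter-specific PCR, primer-extension labelling, HpaI digestion, CE fragment analysis; bidirectional fit, DMSO baseline.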

[8] = ATG_GATA_CIS: Attagene CIS-FACTORIAL HepG2 Assay for human GATA Binding Protein (AID 2282944); details: HepG2 GATA cis-element reporter, Attagene multiplex mRNA; actives raise or lower the signal
How it was run: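 Transient MRTU transfection, HepG2, 24 h compound exposure. Total RNA → oligo(dT) RT → PCR → 6-FAM primer extension → HpaI cut → CE. Bidirectional fit vs DMSO.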

[9] = ATG_GLI_CIS: Attagene CIS-FACTORIAL HepG2 Assay for human Zinc Finger Protein GLI1 (AID 2282945); details: HepG2, Attagene cis-factorial reporter mRNA, GLI element; actives raise or lower the signal
How it was run: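 HepG2 cells transiently transfected with cis-promoter multiplexed reporter units report endogenous transcription factor activity. After 24 h chemical exposure, reporter mRNA was quantified by RT-PCR, 6-FAM labelling, HpaI digestion and capillary electrophoresis, with bidirectional fitting against DMSO.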

[10] = ATG_ISRE_CIS: Attagene CIS-FACTORIAL HepG2 Assay for human Interferon Regulatory Factor 1 (IRF1) binding to an Interferon-Stimulated Response Element (ISRE) (AID 2282948); details: HepG2 ISRE cis-reporter (Attagene), mRNA transcription readout; actives raise or lower the signal
How it was run: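 Endogenous transcription factor activity read as reporter transcript abundance via RT-PCR and capillary electrophoresis. HepG2 cells transiently transfected, 24 h chemical exposure. Gain or loss fitted against DMSO baseline.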

[11] = ATG_M_32_CIS: Attagene CIS-FACTORIAL HepG2 Assay for M32 Transcription Factor (Internal Marker) (AID 2282949); details: HepG2 Attagene cis-factorial M32 reporter, mRNA; actives raise or lower the signal;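 note: background control marker of the multiplexed CIS panel rather than a real target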
How it was run: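 Using DMSO as baseline, bidirectional curve fits were applied to reporter mRNA signals. These came from transiently transfected HepG2 cells exposed for 24 h, with RNA analysed by RT-PCR, FAM primer extension, HpaI digestion and CE.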

[12] = ATG_M_06_CIS: Attagene CIS-FACTORIAL HepG2 Assay for M06 Transcription Factor (Internal Marker) (AID 2282950); details: HepG2 Attagene CIS-FACTORIAL M06 internal marker reporter; actives raise or lower the signal
How it was run: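 Read-out is fluorescence of labelled reporter cDNA fragments resolved by capillary electrophoresis after RT-PCR. Cells: HepG2 carrying transfected cis-promoter reporter units, treated 24 h. Gain or loss of signal fitted relative to DMSO.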

[13] = biological target: Hypoxia-inducible factor 1-alpha (Homo sapiens) (UniProt Q16665); assay: ATG_HIF1a_CIS: Attagene CIS-FACTORIAL HepG2 Assay for human Hypoxia Inducible Factor 1 (HIF1A) (AID 2282951); details: HepG2 Attagene cis-factorial HIF1a reporter transcription; actives raise or lower the signal
Sequence of Hypoxia-inducible factor 1-alpha (Homo sapiens) (Q16665 whole entry, looked up): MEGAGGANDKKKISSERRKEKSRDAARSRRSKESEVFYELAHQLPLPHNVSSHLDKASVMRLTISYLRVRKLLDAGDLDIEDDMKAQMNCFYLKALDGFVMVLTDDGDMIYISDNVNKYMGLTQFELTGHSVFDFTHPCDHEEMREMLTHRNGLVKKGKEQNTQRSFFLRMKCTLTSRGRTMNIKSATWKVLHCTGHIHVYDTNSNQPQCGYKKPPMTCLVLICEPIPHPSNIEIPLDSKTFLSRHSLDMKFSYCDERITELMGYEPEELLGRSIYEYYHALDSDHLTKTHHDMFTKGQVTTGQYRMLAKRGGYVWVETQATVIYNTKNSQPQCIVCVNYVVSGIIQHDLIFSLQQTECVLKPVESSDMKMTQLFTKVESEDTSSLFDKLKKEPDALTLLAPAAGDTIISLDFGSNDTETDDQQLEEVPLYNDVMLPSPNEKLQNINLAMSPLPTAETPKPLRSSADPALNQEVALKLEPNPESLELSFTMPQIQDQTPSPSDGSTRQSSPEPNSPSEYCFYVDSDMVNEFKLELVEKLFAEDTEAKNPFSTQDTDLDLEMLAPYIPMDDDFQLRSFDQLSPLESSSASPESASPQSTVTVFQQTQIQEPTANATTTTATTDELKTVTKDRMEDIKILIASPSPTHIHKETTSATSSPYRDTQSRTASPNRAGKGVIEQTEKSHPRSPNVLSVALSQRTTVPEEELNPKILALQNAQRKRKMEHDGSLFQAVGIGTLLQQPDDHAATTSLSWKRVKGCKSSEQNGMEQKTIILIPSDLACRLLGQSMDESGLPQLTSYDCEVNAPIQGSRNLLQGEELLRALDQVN
How it was run: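 HepG2 cells transiently transfected with multiple cis-regulated reporter transcription units measure endogenous transcription factor activity. After 24 h exposure, reporter mRNA is quantified by RT-PCR with 6-FAM labelling, HpaI digestion and capillary electrophoresis. Bidirectional fitting against DMSO.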

[14] = biological target: Hepatocyte nuclear factor 6 (Homo sapiens) (UniProt Q9UBC0); assay: ATG_HNF6_CIS: Attagene CIS-FACTORIAL HepG2 Assay for human Hepatocyte Nuclear Factor 6 (HNF6) (AID 2282952); details: HepG2 Attagene cis-factorial HNF6 reporter transcription; actives raise or lower the signal
Sequence of Hepatocyte nuclear factor 6 (Homo sapiens) (Q9UBC0 whole entry, looked up, the tested form may be a part): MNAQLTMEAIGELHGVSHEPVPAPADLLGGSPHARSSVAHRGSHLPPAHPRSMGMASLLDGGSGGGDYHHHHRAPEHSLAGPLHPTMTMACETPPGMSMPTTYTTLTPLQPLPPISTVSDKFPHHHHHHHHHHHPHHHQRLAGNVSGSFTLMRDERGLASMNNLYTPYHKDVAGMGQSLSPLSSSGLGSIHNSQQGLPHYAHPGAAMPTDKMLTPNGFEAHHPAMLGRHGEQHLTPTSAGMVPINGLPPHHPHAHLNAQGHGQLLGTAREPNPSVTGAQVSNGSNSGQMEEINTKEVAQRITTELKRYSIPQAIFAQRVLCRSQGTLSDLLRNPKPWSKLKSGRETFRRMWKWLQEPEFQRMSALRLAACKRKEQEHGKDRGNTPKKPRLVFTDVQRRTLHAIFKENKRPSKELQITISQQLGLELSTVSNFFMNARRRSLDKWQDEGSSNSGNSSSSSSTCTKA
How it was run: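 Using cis-element reporters in HepG2 liver cells, the assay tracks endogenous factor-driven transcription 24 h post-dosing. Signal comes from 6-FAM-labelled, HpaI-digested RT-PCR fragments, with gain or loss scored against DMSO.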

[15] = ATG_MRE_CIS: Attagene CIS-FACTORIAL HepG2 Assay for human Metal Responsive Element (MRE) (AID 2282954); details: HepG2 MRE cis-reporter transcription, Attagene multiplex; actives raise or lower the signal
How it was run: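 Readout: capillary electrophoresis of 6-FAM-labelled, HpaI-digested RT-PCR reporter products. System: HepG2 cells carrying transient multiplexed cis reporters, dosed 24 h. Analysis: bidirectional fit, DMSO baseline.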

[16] = ATG_PBREM_CIS: Attagene CIS-FACTORIAL HepG2 Assay for human Phenobarbital-responsive Enhancer Module (PBREM) (AID 2282955); details: HepG2 PBREM cis-reporter, Attagene multiplexed transcription; actives raise or lower the signal
How it was run: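 HepG2 cells transiently transfected with multiple cis-regulated reporter units measure endogenous transcription factor activity; 24 h compound exposure. Reporter mRNA quantified by RT-PCR, fluorescent labelling, HpaI digestion and capillary electrophoresis; bidirectional fit versus DMSO.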

[17] = biological target: Paired box protein Pax-6 (Homo sapiens) (UniProt P26367); assay: ATG_Pax6_CIS: Attagene CIS-FACTORIAL HepG2 Assay for human Paired Box 6 (PAX6) (AID 2282956); details: HepG2 CIS-FACTORIAL PAX6 reporter transcription, RNA readout; actives raise or lower the signal
Sequence of Paired box protein Pax-6 (Homo sapiens) (P26367 whole entry, looked up): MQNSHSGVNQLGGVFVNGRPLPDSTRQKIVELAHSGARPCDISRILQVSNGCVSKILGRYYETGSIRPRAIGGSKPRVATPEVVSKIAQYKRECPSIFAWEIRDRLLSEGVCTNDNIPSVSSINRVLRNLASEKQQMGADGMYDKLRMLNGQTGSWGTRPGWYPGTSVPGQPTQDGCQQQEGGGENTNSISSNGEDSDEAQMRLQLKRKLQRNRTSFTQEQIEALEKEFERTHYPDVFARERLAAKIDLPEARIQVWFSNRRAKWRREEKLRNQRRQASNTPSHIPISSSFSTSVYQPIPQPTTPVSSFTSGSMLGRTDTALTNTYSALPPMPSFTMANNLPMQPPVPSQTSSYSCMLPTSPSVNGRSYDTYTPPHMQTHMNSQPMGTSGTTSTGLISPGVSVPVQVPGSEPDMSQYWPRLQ
How it was run: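 Read-out is reporter transcript level, measured by RT-PCR with fluorescent primer extension and capillary electrophoresis after 24 h dosing of transfected HepG2 cells. Activity in either direction fitted relative to DMSO control.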

[18] = biological target: Heat shock factor protein 1 (Homo sapiens) (UniProt Q00613); assay: ATG_HSE_CIS: Attagene CIS-FACTORIAL HepG2 Assay for human Heat Shock Transcription Factor 1 (HSE) (AID 2282953); details: HepG2 HSE cis-reporter, Attagene RNA transcription; actives raise or lower the signal
Sequence of Heat shock factor protein 1 (Homo sapiens) (Q00613 whole entry, looked up): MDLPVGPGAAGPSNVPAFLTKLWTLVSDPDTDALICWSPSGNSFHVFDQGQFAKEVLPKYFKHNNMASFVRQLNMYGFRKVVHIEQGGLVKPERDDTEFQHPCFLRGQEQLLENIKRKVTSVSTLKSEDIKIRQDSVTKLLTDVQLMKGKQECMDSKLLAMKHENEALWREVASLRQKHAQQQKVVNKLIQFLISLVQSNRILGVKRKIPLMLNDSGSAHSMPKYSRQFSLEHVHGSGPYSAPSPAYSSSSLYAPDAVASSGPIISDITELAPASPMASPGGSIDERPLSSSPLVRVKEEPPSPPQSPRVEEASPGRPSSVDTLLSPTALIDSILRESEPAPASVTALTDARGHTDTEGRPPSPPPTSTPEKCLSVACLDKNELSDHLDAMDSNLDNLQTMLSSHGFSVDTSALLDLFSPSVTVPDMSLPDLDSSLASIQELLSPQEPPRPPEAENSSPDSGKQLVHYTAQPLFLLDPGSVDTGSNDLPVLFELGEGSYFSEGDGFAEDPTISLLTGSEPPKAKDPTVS
How it was run: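 HepG2, transient MRTU transfection, cis-promoter reporters (endogenous TF activity). 24 h compound. RNA → oligo(dT) RT → PCR → 6-FAM primer extension → HpaI cut → CE. Bidirectional fit vs DMSO.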

[19] = ATG_GRE_CIS: Attagene CIS-FACTORIAL HepG2 Assay for human Glucocorticoid Response Elements (GRE) (AID 2282947); details: HepG2 GRE cis-reporter, Attagene multiplex mRNA; actives raise or lower the signal
How it was run: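 HepG2, transient cis-reporter transfection, 24 h. Reporter mRNA: RT-PCR then CE, fluorescence. Fit both directions vs DMSO.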

SMILES | outcome [1] | outcome [2] | outcome [3] | outcome [4] | outcome [5] | outcome [6] | outcome [7] | outcome [8] | outcome [9] | outcome [10] | outcome [11] | outcome [12] | outcome [13] | outcome [14] | outcome [15] | outcome [16] | outcome [17] | outcome [18] | outcome [19] | AC50 [7]
Nc1cccc(N)c1 | inactive | inactive | inactive | inactive | inactive | inactive | inactive | inactive | inactive | inactive | inactive | inactive | inactive | inactive | inactive | inactive | inactive |  |  | 
O=C(O)c1cccc(N(Cc2cccnc2)c2ccc(OC(F)F)c(OC(F)F)c2)c1 | inactive | inactive | inactive | inactive | inactive | inactive | inactive | inactive | inactive | inactive | inactive | inactive | inactive | inactive | inactive | inactive | inactive | inactive |  | 
Cn1c(=O)c2c(ncn2C)n(C)c1=O | inactive | inactive | inactive | inactive | inactive | inactive | inactive | inactive | inactive | inactive |  | inactive | inactive | inactive | inactive | inactive | inactive |  | inactive | 
CCCCCCCCCCCCc1ccccc1 | inactive | inactive | inactive | inactive | inactive | inactive | inactive | inactive | inactive | inactive |  | inactive | inactive | inactive | inactive | inactive | inactive | inactive |  | 
CCCCCCCCCCCCCCCO | inactive | inactive | inactive | inactive | inactive | inactive |  | inactive | inactive | inactive |  | inactive | inactive | inactive | inactive |  | inactive |  |  | 175 µM (active)
O=C1CCCCCN1 | inactive | inactive | inactive | inactive | inactive | inactive | inactive | inactive | inactive | inactive |  | inactive | inactive | inactive | inactive | inactive | inactive |  |  | 
CC(O)CN(CCN(CC(C)O)CC(C)O)CC(C)O (configuration not stated) | inactive | inactive | inactive | inactive | inactive | inactive | inactive | inactive | inactive | inactive |  | inactive |  | inactive | inactive | inactive | inactive | inactive | inactive | 
O=C(O)CC(O)C(=O)O (configuration not stated) | inactive | inactive | inactive | inactive | inactive | inactive | inactive | inactive | inactive | inactive |  | inactive | inactive | inactive | inactive | inactive | inactive |  |  | 
Clc1nc(Cl)c(Cl)c(Cl)c1Cl | inactive | inactive | inactive | inactive | inactive | inactive | inactive | inactive | inactive | inactive |  | inactive | inactive | inactive | inactive | inactive | inactive |  | inactive | 
CCOC(=O)CC(CC(=O)OCC)(OC(C)=O)C(=O)OCC | inactive | inactive | inactive | inactive | inactive | inactive | inactive | inactive | inactive | inactive | inactive | inactive | inactive | inactive | inactive | inactive | inactive |  |  | 
